The full list was thinned out, with hits kept by preference.
FECH block = human FECH heme synthesis enzyme inhibition; calls only at 10 µM (by protocol); hit rate 3.3% among 20,000; purified FECH, Ni-mesoporphyrin absorbance 550 nm; P22830;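 active = enzyme reaction rate more than 3 SD below the solvent-only control wells on the same plate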;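 also: lower slope than DMSO wells means FECH inhibition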
Target sequence (P22830 whole entry, looked up): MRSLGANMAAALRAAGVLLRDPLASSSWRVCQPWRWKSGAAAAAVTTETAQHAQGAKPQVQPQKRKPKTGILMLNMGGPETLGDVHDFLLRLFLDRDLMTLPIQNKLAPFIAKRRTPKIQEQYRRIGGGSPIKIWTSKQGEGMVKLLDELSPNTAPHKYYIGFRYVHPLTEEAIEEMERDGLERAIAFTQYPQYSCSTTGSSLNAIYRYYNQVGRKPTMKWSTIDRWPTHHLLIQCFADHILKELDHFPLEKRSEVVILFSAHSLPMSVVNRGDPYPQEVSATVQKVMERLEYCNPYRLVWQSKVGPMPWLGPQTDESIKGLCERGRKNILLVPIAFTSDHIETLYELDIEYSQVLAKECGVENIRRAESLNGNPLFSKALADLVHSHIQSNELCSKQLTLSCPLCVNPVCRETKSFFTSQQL
Numbers without * were called inactive; i = inactive; + = active, no number.

SMILES | FECH block
COc1cccc2c1OCC(CN1CCCC(Cn3ccnc3C)C1)=C2 (stereo unspecified) | i
Cc1ccc(NC(=O)CN2CCCN(Cc3ccc(Cl)cc3)S2(=O)=O)cc1 | i
CCCNC(=O)Cn1c(=O)n(Cc2ccc(C(=O)NC)cc2)c(=O)c2cc(OC)c(OC)cc21 | i
CCOC(=O)c1cc2n(n1)CC(C)(C(=O)NCCC(C)C)N(c1ccc(Cl)cc1)C2=O (stereo unspecified) | i
Cc1cc(C)cc(Nc2nc(NCC3CCCO3)nc3c2cnn3-c2ccccc2)c1 (stereo unspecified) | i
COC(=O)c1cccc(-c2nccn2CCc2ccco2)c1 | i
CCc1c(C)nc2ncnn2c1Sc1ccc(NC(=O)Nc2cc(OC)ccc2OC)cc1 | i
CCCc1cc(=O)n2[nH]c(CNc3ccccc3CC)nc2n1 | +
O=C(NC1CC1)C1CCCN(C2CCN(C(=O)c3coc4ccccc34)CC2)C1 (stereo unspecified) | i
CCCc1cc(Sc2ccc(NC(=O)c3c(OC)cccc3OC)cc2)n2ncnc2n1 | i
COc1ccc(NC(=O)CN2c3ccc(C(C)C)cc3-c3ccccc3S2(=O)=O)cc1Cl | i
Cc1ccc(N2C(=O)CCS2(=O)=O)cc1S(=O)(=O)N1CCc2ccccc21 | i
CC(=O)Nc1ccc(S(=O)(=O)NCCn2c(-c3ccc(F)cc3)nc3cccnc32)cc1 | i
Cc1ccc(C(=O)Nc2nc3n(n2)C(c2c(F)cccc2Cl)C=C(c2ccc(Cl)cc2)N3)cc1 (stereo unspecified) | i
Cc1cc2nc(CSc3nnc4c(n3)[nH]c3ccccc34)cc(=O)n2o1 | +
O=C(CCC(=O)N1CCc2cc(S(=O)(=O)NC3CCCCC3)ccc21)N1CCCCCC1 | i
Cc1ccc(-c2ccnc(NC3CCCN(C(=O)c4ccco4)C3)n2)c(C)n1 (stereo unspecified) | i
Cc1cc(C)cc(C(=O)NCCn2c(CCc3ccccc3)nc3cccnc32)c1 | i
Cc1nc(CN2CCN(C(=O)c3cnn(Cc4ccccc4)c3)CC2)no1 | +
Cc1ccc(F)c(NC(=O)CN(Cc2ccccn2)CC2CCCO2)c1 (stereo unspecified) | i
CCN(CC)c1nccc(-c2cc(C(=O)O)ccn2)n1 | i
Cc1cc(NC(=O)c2ccc(C(C)(C)C)cc2)n(-c2ncnc3c2cnn3-c2ccccc2)n1 | i
COc1ccccc1-c1nc(Cn2c(=O)c3cnc(-c4cccnc4)nc3n(C)c2=O)c(C)o1 | i
O=C(Nc1nc2n(n1)C(c1ccc(Cl)cc1)C=C(c1ccccc1)N2)c1ccc(Cl)cc1 (stereo unspecified) | i
Cc1ccc(C2=CC(c3ccc(Cl)cc3)n3nc(NC(=O)C(C)C)nc3N2)cc1 (stereo unspecified) | i
SMILES | FECH block
COC(=O)c1c(NC(=O)c2ccc(Cl)s2)sc2c1CCN(Cc1ccccc1)C2 | i
O=C1NCCCC1Nc1nccc(CCC(F)(F)F)n1 (stereo unspecified) | i
Cc1ccoc1C(=O)N1CCn2c(C(N)=O)cnc2C1 | i
Cc1ccc(-c2nc3cccnc3n2CCNS(=O)(=O)c2ccc(C)c(C)c2)cc1 | +
COc1ccc(-c2nc(C(N)=O)c3c(n2)n(-c2ccc(F)cc2)c(=O)n3C)cc1OC | i
CCCCNC(=O)CSC1=NS(=O)(=O)c2ccccc2N1CC | +
Cc1ccc(OCC(=O)Nc2cc(N3CCCS3(=O)=O)ccc2C)cc1 | i
CCc1ccc(NC(=O)NCCn2c(-c3ccncc3)nc3cccnc32)cc1 | i
CCc1ccccc1NCc1cc(=O)n2[nH]c(-c3ccc(C(C)(C)C)cc3)nc2n1 | +
O=C(O)c1cccnc1CN1CCC2(C=Cc3ccccc32)CC1 | i
CCCN1CCN(CCNC(=O)C2CCN(c3ccc(-c4ccc(F)cc4)nn3)CC2)CC1 | i
Cc1cccc(-c2cc(N3CCN(C(=O)Nc4cccc(Br)c4)CC3)ncn2)c1 | i
CCCC(=O)Nc1nc2n(n1)C(c1ccccc1Cl)C=C(c1ccc(Cl)cc1)N2 (stereo unspecified) | +
Cc1ccc(CN2CCCN(CC(=O)Nc3cccc(Cl)c3)S2(=O)=O)cc1 | i
O=C1CCCc2occ(C(=O)N3CCCC(c4ccn[nH]4)C3)c21 (stereo unspecified) | i
CN(C)c1nc2ncnc(SCC(=O)Nc3ccccc3F)c2s1 | i
CCOC(=O)C1CCCN(c2nc(SC)nc(-c3ccc(Cl)cc3)c2C#N)C1 (stereo unspecified) | i
CCc1ccc(C(=O)NCC2CCN(Cc3cnn(C)c3)C2)cc1 (stereo unspecified) | i
CCCc1cc(=O)n2[nH]c(CNc3ccccc3OC)nc2n1 | +
COc1ccccc1CNC(=O)c1[nH]cnc1C(=O)NC1CCc2ccccc21 (stereo unspecified) | +
Cc1ccc(C)c(CN2CCCN(CC(=O)NC3CCCC3)S2(=O)=O)c1 | i
NS(=O)(=O)c1ccccc1NC(=O)NCc1ccc(F)cc1 | +
Cc1cccc(N(Cc2nc3nc(C)cc(C)n3n2)C(=O)COc2ccccc2)c1 | +
COc1ccc(N2C(=O)CCS2(=O)=O)cc1S(=O)(=O)NCc1ccc(Cl)cc1 | i
CCN1C(SCC(=O)N(C)c2ccccc2)=NS(=O)(=O)c2ccccc21 | +
SMILES | FECH block
Cc1cccc(C(=O)Nc2ccccc2Sc2c(C)c(C)nc3ncnn23)c1 | +
Cc1cccc(-c2cc(N3CCN(S(=O)(=O)c4c(C)noc4C)CC3)ncn2)c1 | i
O=C(CN1c2ccc(F)cc2-c2ccccc2S1(=O)=O)NCCCN1CCOCC1 | i
Cc1cccc(N(Cc2nc3nc(C)cc(C)n3n2)C(=O)Cc2ccccc2)c1 | i
COc1cccc(C2CCN2C(=O)CC(=O)Nc2ccc(C)cc2)c1 (stereo unspecified) | i
COC(=O)CNC(=O)NCCn1c(-c2ccccc2)nc2cccnc21 | +
CN(Cc1ccncc1)Cc1nc(-c2cccnc2)no1 | i
CCc1cn[nH]c1C1CCN(C(=O)c2cc(OC)nc3ccccc23)CC1 | i
Cc1cc(C)cc(Nc2nc(N3CCCC(C)C3)nc3c2cnn3-c2ccccc2)c1 (stereo unspecified) | i
Cc1noc(C)c1C(=O)N1CC[C@@H](c2ccc3ccccc3c2)[C@H](O)C1 | i
CCCc1cc(Sc2ccc(NC(=O)Cc3ccc(OC)cc3)cc2)n2ncnc2n1 | i
Cc1ccc(N(Cc2nc3nc(C)cc(C)n3n2)C(=O)Cc2ccc(Cl)cc2)cc1 | +
CCCc1c(C)nc2ncnn2c1Sc1ccc(NC(=O)Nc2ccc(OC)c(OC)c2)cc1 | i
Cc1cccc(Cc2nnc(NC(=O)N(C)Cc3ccco3)s2)c1 | i
CCc1cccc(NC(=O)CN2CCCN(Cc3ccc(OC)cc3)S2(=O)=O)c1 | i
CCCCOC(=O)c1ccc(NC(=O)Cc2csc(NC(=O)Nc3cccc(Cl)c3)n2)cc1 | i
CCS(=O)(=O)N1CCN(c2cc(-c3cccc(OC)c3)ncn2)CC1 | i
COCc1nc2cccnc2n1C1CCN(S(=O)(=O)c2ccccc2)CC1 | i
CCn1c(=O)n(Cc2cccc(OC)c2)c(=O)c2cnc(-c3ccc(OC)cc3)nc21 | i
CCc1nc2nc3c(c(=O)n2[nH]1)CCC3 | i
Cn1c(=O)n(Cc2ccccc2F)c(=O)c2cnc(-c3cccs3)nc21 | i
CCc1ccc(S(=O)(=O)Nc2cnc(N(C)CCCc3c(C)nn(C)c3C)c(C(=O)O)c2)cc1 | i

Compound activity: PubChem BioAssay, Corson Lab, School of Medicine, Indiana University
